The results in this text go back to PubChem BioAssay AID652097 (National Center for Advancing Translational Sciences (NCATS), 2013).

The structures appear in SMILES notation. Activity calls are given as the source filed them.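 How the source made its calls: active means microscopy shows reduced glucosylceramide buildup in Gaucher patient macrophages after treatment; inactive means no reduction in glucosylceramide buildup seen.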

The experiment in a line: Extended Characterization of Activators of N370S glucocerebrosidase as a Potential Chaperone Treatment of Gaucher Disease: GC accumulation. As to conditions: N370S Gaucher macrophages, immunofluorescence microscopy. An excerpt: Glucocerebrosidase (GCase) catalyzes the hydrolysis of beta-glucocerebroside (GC) to glucose and ceramide in lysosomes. Mutations in the glucocerebrosidase gene result in Gaucher disease, an autosomal recessive lysosomal storage disorder. Many of the mutations encountered in patients with Gaucher disease are missense alterations that may cause misfolding, decreased stability and/or mistrafficking of this lysosomal protein. […] These inhibitors include iminosugar analogs and other inhibitors that were discovered as part of previous work. However, the enhancement of enzyme activity by the chaperone action of an enzyme inhibitor must be balanced against the direct inhibition of the enzyme. […] In this extended characterization of our probe, we have further characterized the activity of probes in relevant models of Gaucher disease. This assay attempts to quantitate translocated glucocerebrosidase protein in patient-derived macrophages following extended compound incubation. NIH Chemical Genomics Center [NCGC] NIH Molecular Libraries Probe Production Centers Network [MLPCN] MLPCN Grant: MH086442 Assay Submitter (PI): Ellen Sidransky, NHGRI
Macrophages derived from N370S/N370S Gaucher patients and a control were seeded in Lab-Tek 4 chamber slides (Fisher Scientific, Pittsburgh, PA). After compound treatment, cells were fixed in 3% paraformaldehyde. […]
As to `C#Cc1ccc(NC(=O)c2cnn3c(C)cc(C)nc23)cc1`, the outcome was “active; decreased”.
